Test results: ChEMBL document CHEMBL3988442, “University of Dundee, Small-Polar-MMV Screening Library” (2021)
For some assays here: Entries with a potency or affinity are not part of this list.

How the values were obtained:
Parameters in all cases: scale not given: direction of the effect not stated beside the values
[1] = target: Protein translocase subunit SecA (Escherichia coli (strain K12)) (UniProt P10408); assay: Assay to Identify E. coli SecA ATPase Inhibitors; format: functional; details: 30 µM
Sequence of Protein translocase subunit SecA (Escherichia coli (strain K12)) (P10408 whole entry): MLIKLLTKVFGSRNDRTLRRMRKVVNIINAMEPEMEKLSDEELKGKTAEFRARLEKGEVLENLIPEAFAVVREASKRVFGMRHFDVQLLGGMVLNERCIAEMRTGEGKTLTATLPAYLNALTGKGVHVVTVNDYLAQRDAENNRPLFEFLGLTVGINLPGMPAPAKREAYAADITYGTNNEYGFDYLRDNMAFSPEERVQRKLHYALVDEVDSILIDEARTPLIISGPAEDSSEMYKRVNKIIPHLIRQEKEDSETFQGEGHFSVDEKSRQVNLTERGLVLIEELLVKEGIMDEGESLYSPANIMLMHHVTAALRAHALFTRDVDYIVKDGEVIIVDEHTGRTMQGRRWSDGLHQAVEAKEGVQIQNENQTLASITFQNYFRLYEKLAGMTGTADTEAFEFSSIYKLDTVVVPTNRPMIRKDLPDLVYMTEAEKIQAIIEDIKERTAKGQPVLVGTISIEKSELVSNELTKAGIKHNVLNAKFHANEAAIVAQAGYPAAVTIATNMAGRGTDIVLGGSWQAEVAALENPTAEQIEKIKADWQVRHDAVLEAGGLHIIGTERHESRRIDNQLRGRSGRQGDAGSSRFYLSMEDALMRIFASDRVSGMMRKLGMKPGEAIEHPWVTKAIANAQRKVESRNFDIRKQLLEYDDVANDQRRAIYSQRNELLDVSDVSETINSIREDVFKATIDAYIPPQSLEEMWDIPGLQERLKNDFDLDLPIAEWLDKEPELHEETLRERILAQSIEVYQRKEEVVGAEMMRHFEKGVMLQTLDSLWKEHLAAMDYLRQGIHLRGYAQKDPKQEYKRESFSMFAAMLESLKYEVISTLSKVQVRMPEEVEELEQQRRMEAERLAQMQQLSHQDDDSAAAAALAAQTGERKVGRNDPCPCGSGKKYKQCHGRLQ

[2] = target: T1, Ubiquitin-activating enzyme e1, putative (Leishmania donovani (strain BPK282A1)) (UniProt E9BSI1); assay: Leishmania donovani Ubiquitin Activating Enzyme (LdE1); format: functional; details: 30 µM
T1 sequence (whole entry): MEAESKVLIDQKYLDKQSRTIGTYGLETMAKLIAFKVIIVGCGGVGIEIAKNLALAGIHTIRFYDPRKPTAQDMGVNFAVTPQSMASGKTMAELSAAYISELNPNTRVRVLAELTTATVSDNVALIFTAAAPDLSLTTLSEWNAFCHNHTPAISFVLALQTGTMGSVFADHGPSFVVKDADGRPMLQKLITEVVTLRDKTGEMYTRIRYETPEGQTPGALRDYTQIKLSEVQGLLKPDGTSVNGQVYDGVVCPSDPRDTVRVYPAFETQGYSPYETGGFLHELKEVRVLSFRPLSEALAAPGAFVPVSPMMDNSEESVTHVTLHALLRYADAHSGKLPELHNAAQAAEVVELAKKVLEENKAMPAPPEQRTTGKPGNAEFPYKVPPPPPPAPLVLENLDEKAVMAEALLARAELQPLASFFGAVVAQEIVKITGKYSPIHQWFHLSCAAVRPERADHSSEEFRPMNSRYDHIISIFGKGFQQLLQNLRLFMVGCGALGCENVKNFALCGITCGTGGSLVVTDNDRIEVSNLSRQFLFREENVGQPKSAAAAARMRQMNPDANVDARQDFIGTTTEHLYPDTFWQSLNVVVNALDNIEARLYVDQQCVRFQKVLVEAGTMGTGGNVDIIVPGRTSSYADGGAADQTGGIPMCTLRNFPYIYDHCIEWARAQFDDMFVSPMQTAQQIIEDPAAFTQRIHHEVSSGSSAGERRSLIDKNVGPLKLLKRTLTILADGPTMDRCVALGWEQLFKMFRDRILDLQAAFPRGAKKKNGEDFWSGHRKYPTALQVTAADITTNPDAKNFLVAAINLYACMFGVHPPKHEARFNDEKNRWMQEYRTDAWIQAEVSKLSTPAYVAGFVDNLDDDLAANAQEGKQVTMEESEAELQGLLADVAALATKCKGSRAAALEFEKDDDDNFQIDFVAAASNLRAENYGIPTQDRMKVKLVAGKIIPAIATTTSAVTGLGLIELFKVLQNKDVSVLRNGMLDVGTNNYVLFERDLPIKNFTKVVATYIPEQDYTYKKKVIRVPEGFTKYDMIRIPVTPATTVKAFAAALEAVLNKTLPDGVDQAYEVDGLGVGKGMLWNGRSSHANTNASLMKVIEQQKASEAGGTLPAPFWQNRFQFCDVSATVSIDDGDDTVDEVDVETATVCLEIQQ

[3] = target: AMP-activated protein kinase, AMPK (Homo sapiens) (UniProt P54646+O43741+P54619+Q9UGJ0+Q9Y478+Q13131+Q9UGI9); assay: AMP-dependent Kinase enzyme assay. An in vitro enzyme assay that detects ADP turnover that is directly proportional to AMPK activity. This uses naive AMPK that is activated during the assay with MK-8722; format: functional; details: 30 µM
[4] = target: Sialic acid-binding Ig-like lectin 9 (Homo sapiens) (UniProt Q9Y336); assay: Hs-Siglec9 ALPHAscreen SOP 20170721; details: 10 µM
Sequence of Sialic acid-binding Ig-like lectin 9 (Homo sapiens) (Q9Y336 whole entry): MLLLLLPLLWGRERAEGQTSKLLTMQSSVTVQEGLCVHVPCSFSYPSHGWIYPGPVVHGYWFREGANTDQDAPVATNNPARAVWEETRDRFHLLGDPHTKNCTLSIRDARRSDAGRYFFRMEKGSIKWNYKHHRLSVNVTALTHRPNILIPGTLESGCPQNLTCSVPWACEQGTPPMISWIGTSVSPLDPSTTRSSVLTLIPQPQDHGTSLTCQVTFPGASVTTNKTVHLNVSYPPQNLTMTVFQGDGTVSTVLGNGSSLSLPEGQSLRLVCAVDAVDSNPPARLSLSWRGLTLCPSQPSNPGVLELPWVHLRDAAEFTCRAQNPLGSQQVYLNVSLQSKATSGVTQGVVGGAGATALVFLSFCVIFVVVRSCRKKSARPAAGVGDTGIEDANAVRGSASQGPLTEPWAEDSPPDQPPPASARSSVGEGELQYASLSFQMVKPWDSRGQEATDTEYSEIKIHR

Trypanosoma cruzi = assay: Trypanosoma cruzi phosphomannomutase and mannose-1-phosphate guanylyltransferase assay; format: functional; details: 10 µM
[5] = target: T2, Arginase-2, mitochondrial (Homo sapiens) (UniProt P78540); assay: in vitro enzyme assay to detect the production of urea directly proportional to the activity of Arginase II; format: functional; details: 33.3 µM; note: in the data most compounds retested in dose-response had high values
T2 sequence (whole entry): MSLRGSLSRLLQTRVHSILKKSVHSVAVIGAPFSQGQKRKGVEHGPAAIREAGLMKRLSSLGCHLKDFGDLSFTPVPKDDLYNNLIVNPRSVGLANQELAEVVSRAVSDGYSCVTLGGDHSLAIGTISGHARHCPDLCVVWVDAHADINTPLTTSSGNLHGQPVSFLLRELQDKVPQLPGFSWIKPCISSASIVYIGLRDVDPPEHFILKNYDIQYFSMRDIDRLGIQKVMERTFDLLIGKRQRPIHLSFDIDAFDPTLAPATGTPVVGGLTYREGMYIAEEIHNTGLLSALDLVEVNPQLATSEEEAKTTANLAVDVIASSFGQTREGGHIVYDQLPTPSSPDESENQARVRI

[6] = target: T3, Proteasome subunit beta (Trypanosoma cruzi) (UniProt O96673); assay: Trypanosoma cruzi proteasome chymotrypsin-like activity (TcProtChymo) assay.; note: in the data most compounds retested in dose-response had high values; format: functional; details: 9.37 µM
T3 sequence (whole entry): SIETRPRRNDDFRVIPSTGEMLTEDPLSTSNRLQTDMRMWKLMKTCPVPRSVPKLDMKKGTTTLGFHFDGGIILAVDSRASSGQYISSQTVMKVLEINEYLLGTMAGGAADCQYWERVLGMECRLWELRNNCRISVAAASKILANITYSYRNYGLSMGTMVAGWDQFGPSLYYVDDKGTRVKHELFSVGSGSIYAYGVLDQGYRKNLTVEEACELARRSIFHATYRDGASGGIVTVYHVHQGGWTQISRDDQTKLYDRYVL

Homo sapiens = organism: Homo sapiens; assay: To identify inhibition of the IFN signalling (Jak-Stat) pathway via expression of an eGFP reporter gene under the control of an IFN-stimulated response element (ISRE) containing MxA promoter.; format: functional; details: 30 µM
[7] = target: T4, Tyrosyl-tRNA synthetase, putative (Trypanosoma cruzi (strain CL Brener)) (UniProt Q4DSP6); assay: Trypanosoma cruzi tyrosyl tRNA synthetase (TcYRS) _High Tyrosine SOP; format: functional; details: 30 µM; note: in the data most compounds retested in dose-response had high values
T4 sequence (whole entry): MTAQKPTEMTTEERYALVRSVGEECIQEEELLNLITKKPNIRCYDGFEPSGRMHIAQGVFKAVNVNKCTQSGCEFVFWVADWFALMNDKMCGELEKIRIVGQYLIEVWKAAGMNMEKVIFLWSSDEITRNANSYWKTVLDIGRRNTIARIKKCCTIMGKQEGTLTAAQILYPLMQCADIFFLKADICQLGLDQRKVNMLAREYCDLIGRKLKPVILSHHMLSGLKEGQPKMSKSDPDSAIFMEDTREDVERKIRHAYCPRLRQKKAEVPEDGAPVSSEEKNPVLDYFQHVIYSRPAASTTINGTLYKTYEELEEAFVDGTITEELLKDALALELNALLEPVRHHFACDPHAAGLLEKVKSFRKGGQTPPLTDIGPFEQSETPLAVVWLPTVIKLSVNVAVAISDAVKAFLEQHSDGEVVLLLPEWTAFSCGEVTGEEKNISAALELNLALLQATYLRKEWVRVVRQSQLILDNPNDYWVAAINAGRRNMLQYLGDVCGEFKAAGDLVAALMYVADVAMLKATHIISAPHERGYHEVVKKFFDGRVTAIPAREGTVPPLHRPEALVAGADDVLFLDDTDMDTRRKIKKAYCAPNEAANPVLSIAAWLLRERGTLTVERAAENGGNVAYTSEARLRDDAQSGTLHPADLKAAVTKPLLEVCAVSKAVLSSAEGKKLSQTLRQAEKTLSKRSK

[8] = target: T4, Tyrosyl-tRNA synthetase, putative (Trypanosoma cruzi (strain CL Brener)); assay: Trypanosoma cruzi tyrosyl tRNA synthetase (TcYRS) SOP; format: functional; details: 30 µM
[9] = target: Chromo domain-containing protein 1 (Saccharomyces cerevisiae (strain ATCC 204508 / S288c) (Baker's yeast)) (UniProt P32657); assay: ScCHD-1 Enzyme Inhibition Assay; format: functional; details: 30 µM; note: in the data most compounds retested in dose-response had high values
Sequence of Chromo domain-containing protein 1 (Saccharomyces cerevisiae (strain ATCC 204508 / S288c) (Baker's yeast)) (P32657 whole entry, the tested form may be a part): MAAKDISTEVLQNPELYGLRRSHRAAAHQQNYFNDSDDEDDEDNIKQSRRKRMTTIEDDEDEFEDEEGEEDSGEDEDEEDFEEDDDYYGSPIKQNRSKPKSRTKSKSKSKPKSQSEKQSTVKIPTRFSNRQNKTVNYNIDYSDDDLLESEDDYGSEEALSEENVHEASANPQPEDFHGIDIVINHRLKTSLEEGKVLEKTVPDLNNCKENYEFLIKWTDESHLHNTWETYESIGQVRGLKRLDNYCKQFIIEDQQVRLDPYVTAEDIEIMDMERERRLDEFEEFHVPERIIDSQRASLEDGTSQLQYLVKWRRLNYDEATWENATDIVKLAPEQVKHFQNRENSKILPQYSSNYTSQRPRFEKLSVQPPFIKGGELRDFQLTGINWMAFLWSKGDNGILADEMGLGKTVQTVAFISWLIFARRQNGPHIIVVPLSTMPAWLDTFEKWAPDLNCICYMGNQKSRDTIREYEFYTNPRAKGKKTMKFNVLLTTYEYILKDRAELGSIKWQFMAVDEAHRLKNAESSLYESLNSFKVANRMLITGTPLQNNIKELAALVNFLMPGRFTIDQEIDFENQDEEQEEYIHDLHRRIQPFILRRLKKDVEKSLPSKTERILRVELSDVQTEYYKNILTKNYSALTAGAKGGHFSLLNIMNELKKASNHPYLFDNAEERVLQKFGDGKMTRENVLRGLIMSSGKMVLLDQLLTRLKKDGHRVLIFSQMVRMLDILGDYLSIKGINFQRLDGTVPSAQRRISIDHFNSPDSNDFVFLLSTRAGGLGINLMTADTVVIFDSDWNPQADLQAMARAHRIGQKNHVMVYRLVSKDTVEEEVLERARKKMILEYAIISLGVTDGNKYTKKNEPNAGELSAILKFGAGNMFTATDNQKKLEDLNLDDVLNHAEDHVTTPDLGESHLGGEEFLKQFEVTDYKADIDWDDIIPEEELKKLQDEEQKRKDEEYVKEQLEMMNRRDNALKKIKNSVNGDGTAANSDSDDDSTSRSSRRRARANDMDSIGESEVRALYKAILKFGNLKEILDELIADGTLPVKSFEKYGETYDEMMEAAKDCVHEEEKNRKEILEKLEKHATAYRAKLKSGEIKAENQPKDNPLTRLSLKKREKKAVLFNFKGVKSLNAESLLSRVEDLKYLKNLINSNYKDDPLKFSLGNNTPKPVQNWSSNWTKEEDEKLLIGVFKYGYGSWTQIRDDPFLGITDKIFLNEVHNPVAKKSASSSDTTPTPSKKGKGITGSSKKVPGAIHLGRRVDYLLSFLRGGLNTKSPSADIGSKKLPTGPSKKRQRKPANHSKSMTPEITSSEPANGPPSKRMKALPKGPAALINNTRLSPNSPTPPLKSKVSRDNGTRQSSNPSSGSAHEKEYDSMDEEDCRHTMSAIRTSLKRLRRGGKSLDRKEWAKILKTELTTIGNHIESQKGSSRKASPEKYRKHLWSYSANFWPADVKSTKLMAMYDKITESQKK

SMILES | Percent Effect [1] | Percent Effect [2] | Percent Effect [3] | Percent Effect [4] | Percent Effect (Trypanosoma cruzi) | Percent Effect [5] | Percent Effect [6] | Percent Effect (Homo sapiens) | Percent Effect [7] | Percent Effect [8] | Percent Effect [9]
CN(C)S(=O)(=O)N1CCC2(COCc3cnc(-c4ccccc4)nc32)C1 (stereo unspecified) | -3.52% | 13.3% | 1.46% | -2.12% | 4.44% | -1.25% | 12.3% | 12.3% | -8.33% | 2.5% | -4.77%
Cc1nc(C(=O)N2CCC(Nc3cccnn3)CC2)cs1 | -9.75% | 7.79% | -12.2% | -10.3% | 9.11% | -5.68% | 12.7% | -1.06% | 1.91% | 18.8% | -20.4%
Cc1cnn(CCNCC(=O)NCCOc2ccccc2)c1 | 0.828% | 21.1% | 4.84% | -1.9% | -5.88% | 0.719% | 6.85% | 25.5% | 4.43% | -6.17% | -8.28%
Cc1ccc(C2CCCN2Cc2nc3c(cnn3C)c(=O)[nH]2)cc1C (stereo unspecified) | -4.42% | 27.9% | -6.55% | -1.46% | 5.19% | -1.52% | 13.8% | 4.19% | 7.39% | 24.1% | -5.15%
CCn1nc(CC(C)C)cc1C(=O)NCCn1cccc1 | -6.33% | -1.39% | 1.75% | 1.17% | -3.01% | -3.09% | 11.6% | -24.3% | 0% | -2.56% | 1.57%
CC(=O)N(C)c1nc(CN2CCOC(Cn3cccn3)C2)cs1 (stereo unspecified) | 1.46% | 8.11% | -1.27% | 15.7% | 3.09% | 17.1% | 15.9% | 10.3% | 4.76% | 12.2% | -5.18%
CCc1nc(CN2CCCN(C(=O)C(C)COC)CC2)cs1 (stereo unspecified) | -1.87% | 26% | -9.16% | 1.76% | 3% | 3.92% | 17.2% | 10.8% | 9.71% | 21.9% | -10.9%
O=C(c1cncc(Br)c1)N1CCC(O)(Cn2ccc3ccncc32)CC1 | 1.79% | 1.35% | 12.2% | -0.489% | -7.91% | 1.62% | 9.52% | 9.61% | 1.07% | 1.3% | -12.2%
CCc1nc(CN2CCCN(c3ncnc4ccccc34)CC2)no1 | 0.435% | 13% | -3.4% | 2.9% | 4.03% | -12.4% | 18.3% | 74.7% | 3.23% | 16.1% | -2.22%
CC(=O)NCCc1ccc(S(=O)(=O)N(CC(C)C)C(C)C)s1 | 3% | 4.17% | 30.7% | 4.43% | -6.9% | -0.883% | 18.2% | 16.9% | -2.1% | -5.13% | 106%
Cc1ccc(N2CCCN(C(=O)c3cc(Cl)c[nH]3)CC2)nn1 | -3.96% | -5.48% | 4.73% | 4.6% | -3.17% | 3.59% | 9.33% | 2.32% | 12.5% | 23.5% | -1.25%
Cc1cc(NC(=O)c2nc(N3CCCC3)ncc2Cl)nc(C(C)C)n1 | -0.667% | 5.41% | -5.04% | -2.54% | -8.79% | 3.33% | 17.2% | 2.69% | 9.9% | 8.54% | 0.666%
Cc1cc(CC(=O)N2CCCC2c2nc(C(C)C)no2)on1 (stereo unspecified) | -3.03% | 20.8% | -13.1% | 26.8% | 8.84% | 3.97% | 18.8% | 5.27% | 6.32% | 15.4% | -9.95%
CCc1noc(CN2CCN(C(=O)N(C)C)CC2)n1 | -5.22% | -2.53% | 7.62% | 3.9% | -5.38% | 0.38% | 4.83% | 23.4% | -5.42% | -16.5% | -4.89%
CCCN1CCN(C(=O)c2scnc2C)CC1 | -7.16% | 10.5% | 0.673% | 9.57% | 2.82% | 0% | 9.3% | -10.2% | 1.06% | 10.4% | -4.16%
CNC(=O)Cc1ccc(NC(=O)NC(C)C(C)C)cc1 (stereo unspecified) | -2.02% | 10.5% | 3.68% | 1.41% | 1.66% | 0% | 8.53% | -8.18% | 4.25% | 15.6% | -3.23%
